# High-throughput results as filed in PubChem BioAssay.
# In the library only some 2.7% were active in any assay of this set; here they are far more common.
# ATXN viability: cell viability loss in ATXN counter-screen. AID 651635. 400,000 compounds, 0.49% hits. S2 cells (HEK-293 line with an ATXN2-luciferase reporter) viability, CellTiter-Fluor protease fluorescence, 24 h. Potency, µM (top dose mostly 56.7 µM), hits mostly cytotoxic; also: nearly all actives have a fitted effect of over 40% in size
# TGFb inhibitor: blocks TGF-b signaling. HepG2 CAGA-GFP TGF-b/SMAD3 reporter, GFP fluorescence, 18 h; TGF-beta stimulated, 500 pg/mL final. Potency, µM (top dose mostly 46.1 µM), without a hit: at the top dose activity, negative = inhibition, hits mostly inhibitors. 410,000 compounds, 1.2% hits. AID 588855; also: % is scaled to controls: 0 for no effect and ±100 for the full control effect; nearly all actives have a fitted effect of over 65% in size
#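 TGF-beta reporter screen: HEPG2 CAGA-GFP, 1% FBS, 500 pg/mL TGF-beta final, 18 h; per-cell GFP summed per well; curves fitted and categorized by class.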
# ATXN2 expr inh: inhibitors of ATXN2 expression; HEK-293 ATXN2-luciferase reporter, luminescence, 24 h; Potency, µM (doses to about 57 µM), for the others: at the top dose activity change, negative = inhibition, most hits filed as inhibitors; 360,000 compounds, 0.72% hits; also: % is scaled to controls: 0 for no effect and ±100 for the full control effect; nearly all actives have a fitted effect of over 55% in size
#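 qHTS (up to 57 uM final) was run with 24 h compound exposure of reporter cells at 37 °C. Each well was multiplexed: SteadyGlo luminescence measured ATXN2-luciferase expression after a fluorogenic Gly-Phe-AFC viability readout (25 uM final).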
# ALOX12 inh: inhibitors of human 12S-lipoxygenase ALOX12; AID 1671190; Potency, µM (highest dose often 108 µM), without a hit: at the highest dose activity change, negative = inhibition, usual class: inhibitors; purified 12hLO, xylenol orange hydroperoxide absorbance; P18054; 580,000 compounds, 1.1% hits; also: % is scaled to controls: 0 for no effect and ±100 for the full control effect
# Target sequence (P18054 whole entry, looked up): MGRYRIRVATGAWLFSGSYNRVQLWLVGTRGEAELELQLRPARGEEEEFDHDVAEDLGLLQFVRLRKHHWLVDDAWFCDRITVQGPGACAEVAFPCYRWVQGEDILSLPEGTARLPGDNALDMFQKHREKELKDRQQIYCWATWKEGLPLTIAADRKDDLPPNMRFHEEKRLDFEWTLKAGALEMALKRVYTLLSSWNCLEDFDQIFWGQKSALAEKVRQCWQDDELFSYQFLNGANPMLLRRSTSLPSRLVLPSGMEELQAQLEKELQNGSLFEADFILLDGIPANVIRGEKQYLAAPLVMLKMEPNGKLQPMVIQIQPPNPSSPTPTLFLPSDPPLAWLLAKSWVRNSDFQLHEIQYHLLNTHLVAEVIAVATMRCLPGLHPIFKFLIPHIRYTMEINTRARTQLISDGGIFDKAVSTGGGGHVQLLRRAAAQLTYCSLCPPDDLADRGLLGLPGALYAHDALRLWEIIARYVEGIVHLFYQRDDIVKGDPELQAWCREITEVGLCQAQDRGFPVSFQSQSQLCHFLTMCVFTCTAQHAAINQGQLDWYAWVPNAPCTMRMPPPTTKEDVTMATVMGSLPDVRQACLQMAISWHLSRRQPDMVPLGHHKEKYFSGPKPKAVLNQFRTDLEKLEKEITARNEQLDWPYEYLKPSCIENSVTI
#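 Hydroperoxide product was detected by ferrous iron/xylenol orange as the 573 to 405 nm absorbance ratio. Arachidonic acid at 40 uM (final) was turned over for 30 min at room temperature by 150 nM human 12hLO, pH 7.0 Hepes buffer, after 15 min compound preincubation.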
# HepG2 tox: kills HepG2 cells in TGF-b inhibitor counter-screen; HepG2 CAGA-GFP viability, ATP luminescence, 18 h; Potency, µM (titrated, usually from 46.1 µM), for the others: at the top dose activity change, negative = cytotoxicity, hits mostly cytotoxic; 410,000 compounds, 0.76% hits
#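 CellTiter-Glo luminescence gave cytotoxicity after 18 hours at 37 degrees C. The cells were HepG2 CAGA-GFP in 1% FBS DMEM, stimulated with 500 pg/mL TGF-beta after compound addition. %Activity was normalised to no-cell wells (complete cell-killing) and DMSO (no toxicity), and curves were fitted and classified.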
# * marks the source's active call; other numbers are inactive results; i = inactive; ? = inconclusive; . = no result shown; [ ] = remark or other dose. Calls follow the shape of the dose curve; as a rule, active = well fitted curve in the direction sought with a large enough effect; inconclusive = small, poorly fitted or top-dose-only effect, or another doubt; inactive = no such curve, though single readings can be large; an effect the other way counts as inactive or inconclusive. Potency is read from the fitted curve at half-maximal effect.
SMILES,ATXN viability,TGFb inhibitor,ATXN2 expr inh,ALOX12 inh,HepG2 tox
COc1cccc(NC(=O)CC(=O)c2ccc([N+](=O)[O-])cc2)c1,i,?,.,73%,-12%
O=C(CSc1ncnc2ccccc12)Nc1ccccc1OC(F)F,.,.,.,12%,.
COc1ccc(-c2ccoc2)cc1C1C2C=CCC(C)C2C(=O)N1Cc1ccccc1 (stereo not given),.,16µM*,.,.,-28%
Cc1ccsc1C(=O)N/N=C/c1ccc2c(c1)OCO2,i,-18%,43%,1%,5.6µM*
O=C(Nc1ccccn1)c1cc(-c2ccc(Cl)s2)nc2ccccc12,i,-16%,.,2%,-15%
CC(C)c1nnc(NC(=O)c2nc(S(=O)(=O)Cc3ccccc3F)ncc2Cl)s1,7.1µM*,13µM*,10µM*,23%,-104%
Cc1cnc(-c2ccccc2)n1C1CCCN(C(=O)COc2ccc(F)cc2)C1 (stereo not given),.,.,.,60%,.
CN1CCN(C2Cc3ccc(F)cc3Sc3cc(F)c(Cl)cc32)CC1 (stereo not given),?,?,?,?,20µM*
COc1ccc(C2c3ccc4ccccc4c3Oc3ncn(CCCO)c(=N)c32)cc1 (stereo not given),.,?,25µM*,?,-117%
COC1CCN(c2cc(-c3ccccn3)nc3c(C)noc23)CC1,.,.,.,18%[176 µM],.
CNC(=O)COC(=O)c1cc(-c2ccco2)nc2ccccc12,i,10%,-1%,?,-6%
CN(C)/C=C1\Oc2ccc3ccccc3c2C1=O,.,-23%,17%,5µM*,-11%
N#Cc1nc(/C=C/c2ccccc2)oc1N1CCN(C(=O)c2ccco2)CC1,.,.,.,27%,.
Cc1c2ccccc2cc(Cc2ccccc2)[n+]1C,i,4%,.,5.6µM*,0%
O=C(COc1ccc(F)cc1)Nc1ccc2oc(-c3cccc(Cl)c3)nc2c1,.,.,.,1%,.
O=C1NC[C@H](Cc2ccc(O)cc2)N(C[C@@H]2CCCN2C[C@H](Cc2ccc(O)cc2)N2C[C@H](Cc3ccccc3)N(CC3CCCCCC3)C(=O)C2=O)C1=O,i,.,13%,?,.
Cc1cc(NCc2cccs2)ccc1NC(=O)c1ccco1,.,.,.,-28%,.
COCc1cc(CN2CCN(C)CC2)c(O)c2ncccc12,?,0%,?,-6%,-1%
COc1ccc2c(c1)c(/C=C/c1cc[n+](C)cc1)cn2C,i,117%,.,50µM*,-11%
CN(C)c1cc(CNC(=O)Cc2ccccc2F)ccn1,.,.,.,13%,.
COc1ccc(C(=O)N2CCC3(CC2)NC(=O)N(c2ccccc2Cl)N3)cc1F,.,.,.,1.3µM*,.
CCCCCCCC[N+](C)(C)CCCCCCCC,i,.,.,.,.
CCCn1c(-n2nc(C)cc2C)nc2c1c(=O)n(Cc1ccc(F)cc1)c(=O)n2C,.,.,.,-2%,.
O=C(Nc1cc(Br)ccc1O)c1cc(-c2ccco2)on1,i,6%,30%,28µM*,2%
Cc1cc(N2C(=O)C(O)=C(C(=O)c3cc4ccccc4o3)C2c2ccc(Cl)cc2)no1 (stereo not given),i,7%,2%,40µM*,6%
SMILES,ATXN viability,TGFb inhibitor,ATXN2 expr inh,ALOX12 inh,HepG2 tox
CC(C)CCOC(=O)/C(=C/c1ccco1)NC(=O)/C=C/c1ccccc1,.,20%,.,40µM*,-2%
Cc1noc2ncnc(Sc3c(Cl)cccc3Cl)c12,i,?,7%,27%,11µM*
O=C(N/N=C\c1cc(Cl)ccc1O)c1ccc(S(=O)(=O)N2CCCCC2)cc1,i,-33%,2.5µM*,3%,-35%
Cc1nc(SC(C)c2cc(F)ccc2F)sc1CC(N)=O (stereo not given),.,.,.,1%,.
CC(C)(C)C1CCC(OCC(O)CN2CCN(Cc3ccccc3)CC2)CC1 (stereo not given),?,?,0%,-30%,11µM*
CC(=O)/C=C/c1ccc2ccccc2n1,i,?,2%,?,20µM*
CC(=O)Nc1cc(F)c(F)cc1NC(=O)CCc1c[nH]c2ccccc12,.,.,.,-15%,.
CC1(C)CC(=O)C2=C(C1)Nc1ccccc1NC2,i,4%,6%,12%,-3%
C/C(=N/Nc1ccc(S(=O)(=O)Nc2ccc(C)cc2C)cc1[N+](=O)[O-])c1ccc(C)c([N+](=O)[O-])c1,.,.,.,-4%,.
COc1ccc2sc(-c3ccc(N(C)C)cc3)c(C#Cc3cncn3C)c2c1,.,?,?,-3%,8.9µM*
CC(CCc1ccccc1)NC(=O)CSc1nc2cc(Cl)ccc2s1 (stereo not given),.,.,.,9%,.
O=C(COc1ccccc1Cl)Nc1ccc(-c2nc3ccccc3o2)cc1,.,.,.,-24%,.
COc1ccc(-c2nc(P(=O)(OC)OC)c(NCc3cccnc3)o2)cc1,.,.,.,-25%,.
Cc1cc(N2C(=O)C(O)=C(C(=O)c3ccc(C)o3)C2c2ccc([N+](=O)[O-])cc2)no1 (stereo not given),i,2%,.,40µM*,2%
COc1cccc(C(=O)OCc2ccccc2C#N)c1,.,.,.,2%,.
C#Cc1cccc(NC(=O)Cc2cccc(OC)c2)c1,.,.,.,3%,.
N#CCCn1cc(/C=C2\NC(=S)N(c3ccccc3)C2=O)c(-c2ccc(-c3ccccc3)cc2)n1,?,10µM*,?,-23%,-4%
CN(C)CCN(Cc1ccccc1)c1ccnc(N(C)C)c1C#N,i,-5%,-14%,?,0%
Nc1ccc(C(c2ccc(N)cc2)c2ccc(O)cc2)cc1,.,.,.,8%,.
N#Cc1c(Cl)nsc1NC(=O)c1ccccc1,i,3.5µM*,0%,?,-41%
CCCOC(=O)c1ccc(Oc2cn[nH]c2-c2ccc(OCC)cc2O)cc1,?,?,?,46%,-111%
O=C(O)CC(c1ccncc1)c1c[nH]c2ccccc12 (stereo not given),.,.,.,3.5µM*,.
Cc1ccc(-c2nn3c(C)nnc3s2)cc1NC(=O)c1ccc(-c2ccc(Cl)cc2Cl)o1,.,?,8.9µM*,-20%,-55%
CC(C)N(C(=O)[C@H]1CC(CC(=O)NCCC2=CCCCC2)C(=O)N2CCc3c([nH]c4ccccc34)[C@]12C)C(C)C (stereo not given in full),40µM*,?,?,-24%,-8%
CC12CCC(C(=O)Nc3ccc(Br)cn3)(OC1=O)C2(C)C (stereo not given),i,0%,-13%,0%,4.5µM*
O=C(c1ccc(-c2ccccc2)cc1)N(Cc1cccs1)C1CC1,.,.,.,-3%,.
